Laboratory results: PubChem BioAssay (EPA / NIEHS)
Inconclusive results are not listed. Active and inactive are the calls of the source. Rule for the calls, unless noted: active = hit-call score of the fitted dose curve at least 0.9, where 1 is the maximum; inactive = score below 0.9.

Experiments:
[1] = ACEA_ER_80hr: ACEA Biosciences xCELLigence Real-Time Cell Analysis on Estrogen Receptor Agonism for Proliferation (AID 2282667; active = hit-call score of the fitted dose curve at least 0.9, where 1 is the maximum); settings: T47D proliferation, impedance (xCELLigence), 80 h
Summary of the method: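 Impedance readout (RT-CES) of T47D proliferation at 80 h post-dose; gain of signal vs DMSO baseline. Compounds: 8 conc, 1:4 serial, top 100 uM final, ≤0.5% DMSO; biological duplicate.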

[2] = ATG_CRE_CIS: Attagene CIS-FACTORIAL HepG2 Assay for human cAMP Responsive Element (CRE) binding protein 3 (AID 2282926); settings: HepG2 CRE cis-reporter, Attagene multiplexed mRNA; actives raise or lower the signal
Summary of the method: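 Endogenous CRE-binding activity in HepG2 is reported through a cis-regulated transfected reporter. Following a day of exposure, mRNA levels are determined by reverse transcription PCR and fluorescent fragment analysis; fits run in both directions versus DMSO.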

[3] = target: CCAAT/enhancer-binding protein beta (Homo sapiens) (UniProt P17676); test: ATG_C_EBP_CIS: Attagene CIS-FACTORIAL HepG2 Assay for human CCAAT/Enhancer Binding Protein (C/EBP) beta (AID 2282927); settings: HepG2 Attagene cis-factorial transcription factor reporter; actives raise or lower the signal
Summary of the method: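 RT-PCR/capillary electrophoresis fluorescence of reporter mRNA, 24 h post-dose, in HepG2 cells carrying transfected cis-promoter reporter units. Bidirectional curve fitting against DMSO baseline captures gain or loss of signal.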

[4] = ATG_CMV_CIS: Attagene CIS-FACTORIAL HepG2 Assay for human CMV (Internal Marker) (AID 2282928); settings: HepG2 CMV promoter reporter, transcription factor profiling; actives raise or lower the signal;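 note: endpoint acts as a background internal control marker rather than a target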
Summary of the method: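 Cell system: HepG2, transiently transfected multiple reporter units under cis promoters. Exposure: 24 h. Detection: RT-PCR, FAM labeling, HpaI digestion, capillary electrophoresis. Analysis: bidirectional, DMSO baseline.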

[5] = ATG_DR4_LXR_CIS: Attagene CIS-FACTORIAL HepG2 Assay for human Liver X Receptor (LXR), DR4 submotif (AID 2282929); settings: HepG2 Attagene DR4 cis-reporter, mRNA transcription; actives raise or lower the signal
Summary of the method: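 Endogenous factor activity at a DR4 cis-element is read as reporter mRNA in transiently transfected HepG2 cells. Exposure lasts 24 h; transcripts are amplified, fluorescently labelled and sized by capillary electrophoresis, with DMSO as baseline.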

[6] = target: Aryl hydrocarbon receptor (Homo sapiens) (UniProt P35869); test: ATG_Ahr_CIS: Attagene CIS-FACTORIAL HepG2 Assay for human Aryl Hydrocarbon Receptor (Ahr) (AID 2282930); settings: HepG2 AhR cis-factorial reporter transcription; actives raise or lower the signal
Summary of the method: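 HepG2 cells transiently transfected with cis-element-driven multiplexed reporter transcription units; endogenous transcription factor activity measured as reporter mRNA 24 h after dosing. RT-PCR, 6-FAM labelling, HpaI digestion, capillary electrophoresis; bidirectional fitting versus DMSO baseline.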

[7] = ATG_AP_1_CIS: Attagene CIS-FACTORIAL HepG2 Assay for human Activator Protein 1 (AP-1) (AID 2282931); settings: HepG2 Attagene cis-factorial AP-1 reporter mRNA; actives raise or lower the signal
Summary of the method: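 Fluorescence of labelled PCR fragments separated by capillary electrophoresis gives reporter mRNA levels. HepG2 with transfected cis-regulated reporter units, 24 h exposure; DMSO serves as baseline for bidirectional curve fits.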

[8] = ATG_AP_2_CIS: Attagene CIS-FACTORIAL HepG2 Assay for human Activator Protein 2 (AP-2) (AID 2282932); settings: HepG2 AP-2 cis-reporter, Attagene transcription factor profiling; actives raise or lower the signal
Summary of the method: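 Bidirectional curve fitting against DMSO was applied to reporter mRNA signals from HepG2 cells 24 h after dosing. Cis-promoter reporter units, transiently transfected, were read by RT-PCR plus capillary electrophoresis.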

[9] = ATG_BRE_CIS: Attagene CIS-FACTORIAL HepG2 Assay for human Bone Morphogenetic Protein (BMP) Response Element (BRE) (AID 2282933); settings: HepG2 BMP response element reporter, Attagene transcription factor profiling; actives raise or lower the signal
Summary of the method: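 Endogenous transcription factor activity at a BMP response element was monitored in transfected HepG2 cells 24 h after dosing. Fluorescent RT-PCR products were resolved by capillary electrophoresis, and activity was fitted in both directions versus DMSO.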

[10] = target: Retinoic acid receptor alpha (Homo sapiens) (UniProt P10276); test: ATG_DR5_RAR_CIS: Attagene CIS-FACTORIAL HepG2 Assay for human Retinoic Acid Receptor Alpha (RARE), DR5 submotif (AID 2282934); settings: HepG2 Attagene cis-factorial RARE DR5 reporter, mRNA; actives raise or lower the signal;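 for AC50: reporter responds to endogenous RAR alpha beta and gamma in HepG2 not RARA alone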
Summary of the method: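 HepG2 cells transiently transfected with multiplexed reporter units under cis (DR5 RARE) promoters, so endogenous transcription factor activity is measured. After 24 h compound exposure, reporter mRNA is quantified by RT-PCR with fluorescent labelling and capillary electrophoresis; bidirectional fitting versus DMSO.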

[11] = target: Transcription factor E2F1 (Homo sapiens) (UniProt Q01094); test: ATG_E2F_CIS: Attagene CIS-FACTORIAL HepG2 Assay for human E2F Transcription Factor 1 (AID 2282935); settings: HepG2 Attagene cis-reporter, E2F reporter RNA transcripts; actives raise or lower the signal
Summary of the method: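 Multiplexed cis-reporter assay: HepG2, transient transfection, 24 h dosing, mRNA quantitation by labeled RT-PCR and CE.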

[12] = ATG_E_Box_CIS: Attagene CIS-FACTORIAL HepG2 Assay for human Enhancer Box (E-box) (AID 2282936); settings: HepG2 E-box cis-reporter transcription, actives raise or lower the signal
Summary of the method: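 Multiplexed CIS reporter system in transiently transfected HepG2 cells measures native transcription factor activity. Reporter RNA after 24 h exposure is profiled by RT-PCR-capillary electrophoresis.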

[13] = ATG_M_61_CIS: Attagene CIS-FACTORIAL HepG2 Assay for M61 Transcription Factor (Internal Marker) (AID 2282937); settings: HepG2 Attagene CIS-FACTORIAL M61 internal marker reporter; actives raise or lower the signal
Summary of the method: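 This endpoint serves as an internal background control within a multiplexed HepG2 cis-reporter panel. Cells are exposed for 24 h; reporter mRNA is amplified, fluorescently labelled and sized by capillary electrophoresis, with DMSO as negative control.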

[14] = ATG_EGR_CIS: Attagene CIS-FACTORIAL HepG2 Assay for human Early Growth Response 1 (EGR1) (AID 2282938); settings: HepG2 Attagene CIS-FACTORIAL EGR reporter mRNA; actives raise or lower the signal
Summary of the method: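 HepG2, transient MRTU transfection (cis promoters), 24 h compound. RNA → RT (oligo-dT) → PCR → 6-FAM labelling → HpaI cut → CE fluorescence. Bidirectional fit, DMSO baseline.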

[15] = ATG_M_19_CIS: Attagene CIS-FACTORIAL HepG2 Assay for M19 Transcription Factor (Internal Marker) (AID 2282939); settings: HepG2 Attagene CIS-FACTORIAL M19 internal marker reporter; actives raise or lower the signal
Summary of the method: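 Background-control endpoint from a multiplexed HepG2 reporter panel. Cells carrying cis-regulated reporter constructs are treated 24 h, then reporter transcripts are amplified, fluorescently labelled and sized by capillary electrophoresis. DMSO defines baseline.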

[16] = ATG_ERE_CIS: Attagene CIS-FACTORIAL HepG2 Assay for Estrogen Response Element (ERE) (AID 2282940); settings: HepG2 ERE cis-reporter, Attagene RNA transcript; actives raise or lower the signal
Summary of the method: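 Cells used were human hepatoma HepG2, transfected with multiple reporter transcription units under cis-regulatory promoters. Reporter mRNA, read 24 h post-dosing via fluorescent RT-PCR products on capillary electrophoresis, was fitted bidirectionally relative to DMSO.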

[17] = ATG_FoxO_CIS: Attagene CIS-FACTORIAL HepG2 Assay for human Forkhead box O (FoxO) (AID 2282943); settings: HepG2 Attagene cis-reporter, FoxO element, mRNA; actives raise or lower the signal
Summary of the method: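 HepG2 cells transiently transfected with cis-promoter-driven multiple reporter transcription units; 24 h after chemical dosing, reporter mRNA quantified by RT-PCR, fluorescent primer extension, HpaI digestion and capillary electrophoresis. Bidirectional fitting versus DMSO baseline.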

[18] = ATG_GATA_CIS: Attagene CIS-FACTORIAL HepG2 Assay for human GATA Binding Protein (AID 2282944); settings: HepG2 GATA cis-element reporter, Attagene multiplex mRNA; actives raise or lower the signal
Summary of the method: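 Endogenous transcription factor activity was captured through cis-promoter-driven reporters in transfected HepG2 cells. After 24 h exposure, reporter transcripts were quantified by RT-PCR with fluorescent capillary electrophoresis, and responses fitted both directions against DMSO.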

[19] = target: Hepatocyte nuclear factor 3-beta (Homo sapiens) (UniProt Q9Y261); test: ATG_FoxA2_CIS: Attagene CIS-FACTORIAL HepG2 Assay for human Forkhead box A2 (FOXA2) (AID 2282942); settings: HepG2 cis-reporter transcription factor activity, 24 h; actives raise or lower the signal
Summary of the method: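 Cells: HepG2, transient multiplex reporter transfection. Exposure 24 h. Detection: reporter-specific RT-PCR, fluorescent labelling, restriction digest, capillary electrophoresis. Analysis: bidirectional curve fit, DMSO as negative control.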

[20] = ATG_Ets_CIS: Attagene CIS-FACTORIAL HepG2 Assay for human Erythroblast Transformation Specific (ETS) (AID 2282941); settings: HepG2 ETS cis-reporter transcription, actives raise or lower the signal
Summary of the method: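 After transient cis-reporter transfection, HepG2 cells receive test chemical for 24 h. Reporter mRNA levels, measured by RT-PCR and capillary electrophoresis fluorescence, are analysed bidirectionally relative to the DMSO baseline.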

Measured: AC50

Sequence of Transcription factor E2F1 (Homo sapiens) (Q01094 whole entry, looked up): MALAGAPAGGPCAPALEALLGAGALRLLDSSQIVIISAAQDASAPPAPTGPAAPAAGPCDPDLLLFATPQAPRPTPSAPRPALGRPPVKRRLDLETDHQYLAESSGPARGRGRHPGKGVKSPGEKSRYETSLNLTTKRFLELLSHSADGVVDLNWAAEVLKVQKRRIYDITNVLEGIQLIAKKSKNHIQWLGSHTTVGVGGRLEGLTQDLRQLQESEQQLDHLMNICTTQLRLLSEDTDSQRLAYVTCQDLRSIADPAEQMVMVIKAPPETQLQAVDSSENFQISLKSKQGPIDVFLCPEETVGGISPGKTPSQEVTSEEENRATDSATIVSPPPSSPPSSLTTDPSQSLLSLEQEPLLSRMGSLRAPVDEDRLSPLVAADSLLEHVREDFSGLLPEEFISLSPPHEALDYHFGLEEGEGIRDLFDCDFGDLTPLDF
Sequence of Retinoic acid receptor alpha (Homo sapiens) (P10276 whole entry, looked up): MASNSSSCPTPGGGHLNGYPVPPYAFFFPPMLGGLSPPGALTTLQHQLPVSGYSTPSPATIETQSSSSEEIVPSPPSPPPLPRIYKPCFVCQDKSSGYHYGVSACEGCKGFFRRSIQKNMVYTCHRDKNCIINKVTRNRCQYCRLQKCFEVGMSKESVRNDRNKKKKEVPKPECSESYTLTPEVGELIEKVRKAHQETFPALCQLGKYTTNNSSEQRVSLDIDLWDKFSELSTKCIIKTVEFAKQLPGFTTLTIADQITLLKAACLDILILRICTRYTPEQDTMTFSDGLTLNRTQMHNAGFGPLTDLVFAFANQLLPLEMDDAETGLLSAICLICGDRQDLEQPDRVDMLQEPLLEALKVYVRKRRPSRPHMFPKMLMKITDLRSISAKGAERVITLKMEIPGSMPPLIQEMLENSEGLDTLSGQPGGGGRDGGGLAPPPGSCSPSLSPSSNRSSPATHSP
Sequence of CCAAT/enhancer-binding protein beta (Homo sapiens) (P17676 whole entry, looked up): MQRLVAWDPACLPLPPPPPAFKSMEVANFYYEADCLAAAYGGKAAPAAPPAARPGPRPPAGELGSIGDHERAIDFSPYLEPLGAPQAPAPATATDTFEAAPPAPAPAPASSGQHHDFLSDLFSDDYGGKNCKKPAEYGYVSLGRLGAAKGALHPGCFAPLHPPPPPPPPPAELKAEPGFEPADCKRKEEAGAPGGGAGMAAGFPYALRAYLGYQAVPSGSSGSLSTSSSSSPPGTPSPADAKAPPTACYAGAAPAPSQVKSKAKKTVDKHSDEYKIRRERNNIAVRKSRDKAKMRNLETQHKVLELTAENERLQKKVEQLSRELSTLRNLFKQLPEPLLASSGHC
Sequence of Hepatocyte nuclear factor 3-beta (Homo sapiens) (Q9Y261 whole entry, looked up): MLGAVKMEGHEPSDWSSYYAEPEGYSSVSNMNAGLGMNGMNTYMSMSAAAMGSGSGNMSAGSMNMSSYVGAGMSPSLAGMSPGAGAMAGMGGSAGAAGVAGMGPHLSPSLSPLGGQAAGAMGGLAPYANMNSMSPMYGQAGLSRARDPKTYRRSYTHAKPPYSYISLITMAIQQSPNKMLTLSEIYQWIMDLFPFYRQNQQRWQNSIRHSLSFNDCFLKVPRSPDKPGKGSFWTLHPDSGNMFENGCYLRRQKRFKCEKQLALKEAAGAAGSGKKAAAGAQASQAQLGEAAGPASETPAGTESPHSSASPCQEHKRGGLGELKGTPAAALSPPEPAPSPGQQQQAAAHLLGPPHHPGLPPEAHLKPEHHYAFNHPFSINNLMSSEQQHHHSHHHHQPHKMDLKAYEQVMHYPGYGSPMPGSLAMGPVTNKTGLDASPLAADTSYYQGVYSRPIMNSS
Sequence of Aryl hydrocarbon receptor (Homo sapiens) (P35869 whole entry, looked up): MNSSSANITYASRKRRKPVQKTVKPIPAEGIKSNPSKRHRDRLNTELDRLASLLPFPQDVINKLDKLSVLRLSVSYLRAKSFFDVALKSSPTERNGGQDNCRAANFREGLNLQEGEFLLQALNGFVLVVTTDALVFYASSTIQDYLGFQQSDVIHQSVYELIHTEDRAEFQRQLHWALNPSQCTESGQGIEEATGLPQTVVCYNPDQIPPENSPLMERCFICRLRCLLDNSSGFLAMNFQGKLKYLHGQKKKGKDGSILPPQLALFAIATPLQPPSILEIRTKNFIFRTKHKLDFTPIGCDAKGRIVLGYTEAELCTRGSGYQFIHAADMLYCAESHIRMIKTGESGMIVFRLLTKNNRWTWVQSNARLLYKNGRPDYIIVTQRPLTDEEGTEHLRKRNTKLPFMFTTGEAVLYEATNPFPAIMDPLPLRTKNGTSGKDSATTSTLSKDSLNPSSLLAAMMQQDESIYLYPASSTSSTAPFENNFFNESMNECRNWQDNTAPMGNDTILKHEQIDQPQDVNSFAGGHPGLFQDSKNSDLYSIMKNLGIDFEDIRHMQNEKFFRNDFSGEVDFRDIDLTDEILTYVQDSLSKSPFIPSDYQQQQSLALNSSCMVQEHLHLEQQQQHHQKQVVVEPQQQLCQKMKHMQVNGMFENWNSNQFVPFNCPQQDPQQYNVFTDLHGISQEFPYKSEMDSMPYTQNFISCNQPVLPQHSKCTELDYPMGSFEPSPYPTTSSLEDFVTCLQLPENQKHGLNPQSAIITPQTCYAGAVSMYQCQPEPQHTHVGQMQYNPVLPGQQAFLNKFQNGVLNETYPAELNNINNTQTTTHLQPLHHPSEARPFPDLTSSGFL

CCOB(OCC)OCC
not listed: [19] | [20]
inactive: all other assays above

CO[Si](CCCS)(OC)OC
not listed: [16] | [20]
inactive: all other assays above

CC1(C)[C@@H]2CC[C@@]1(C)C(=O)C2
not listed: [20]
inactive: all other assays above

CC(C)(c1ccccc1)c1ccc(Nc2ccc(C(C)(C)c3ccccc3)cc2)cc1
not listed: [19]
inactive: all other assays above

O=C(OCCc1ccccc1)c1ccccc1
not listed: [19] | [20]
inactive: all other assays above

CC1=NN(c2ccc(S(=O)(=O)O)cc2)C(=O)C1N=Nc1ccccc1 (centres undefined)
active: [6] 10.7 µM
not listed: [18] | [20]
inactive: all other assays above

Oc1ccccc1Cc1ccccc1O
active: [5] 114 µM | [14] 72.5 µM | [16] 27.7 µM
not listed: [19]
inactive: all other assays above

CC=C(C)C(C)=O
active: [10] 43 µM
inactive: all other assays above
